Results published in PubChem BioAssay (EPA / NIEHS).
A structure can be active in one record and inactive in another. Calls of active or inactive are those of the source. Rule for the calls: active = hit-call score of the fitted dose curve at least 0.9, where 1 is the maximum; inactive = score below 0.9.

read-out: Vascular cell adhesion molecule 1 (VCAM1), VCAM1 (gene 7412); assay: BSK_4H_VCAM1: BioMAP Diversity Plus: 4H Assay for Vascular cell adhesion molecule 1 (VCAM1) Biomarker Activity (AID 2283033); details: primary human endothelial cells (HUVEC); actives raise or lower the signal
Protocol: BSK_4H is a cell-based, multiplexed-readout assay that uses umbilical vein endothelium, a human vascular primary cell, with measurements taken at 24 hours after chemical dosing in a 96-well plate.BSK_4H_VCAM1 is an assay component measured in the BSK_4H assay. It measures VCAM-1 antibody related to regulation of gene expression using ELISA technology.Data from the assay component BSK_4H_VCAM1 was analyzed into 1 assay endpoint. This assay endpoint, BSK_4H_VCAM1, was analyzed with bidirectional fitting relative to DMSO as the negative control and baseline of activity. Using a type of binding reporter, gain or loss-of-signal activity can be used to understand changes in the signaling as they relate to the gene VCAM1. Furthermore, this assay endpoint can be referred to as a primary readout, because this assay has produced multiple assay endpoints where this one serves a signaling function. To generalize the intended target to other relatable targets, this assay endpoint is annotated to the cell adhesion molecules intended target family, where the subfamily is Immunoglobulin CAM.
The levels of cell surface (or secreted, indicated by the prefix "s") biomarker endpoints were measured by ELISA. Overt cytotoxicity to cells in confluent adherent cultures (all systems other than the BT system) was assessed by measuring total protein levels using sulforhodamine B (SRB) staining in parallel cultures at the time of biomarker measurements, indicated as SRB endpoints. For proliferation assays for adherent cell types, individual cell types are cultured at sub-confluence and relative cell numbers quantified by SRB staining at time points optimized for each system (48 h: 3C and CASM3C systems; 72 h: BT and HDF3CGF systems; 96 h: SAg system). SRB was performed by staining cells with 0.1% SRB after fixation with 10% TCA and reading wells at 560 nm.Viability and proliferation of PBMC (T cells) was quantified by Alamar Blue reduction for the SAg and BT systems. For PBMC viability (referred to as PBMC Cytotoxicity within the assay endpoint names), cells were plated (75,000/well in a 96-well plate) and then chemical samples added for 1 h before addition of activators, SEB and TSST-1 (20 ng/mL final concentration each). Cells were incubated for 90 h. Then, Alamar Blue (20 uL/well) (Invitrogen, Cat DAL1100) was added for 6 h, and the plates were read with a fluorescence microplate reader at 546/580 nm (excitation/emission). For PBMC proliferation, cells were plated and activated as above but incubated for only 16 h prior to addition of Alamar Blue. Plates were read after 6 h.

Row | SMILES | outcome | AC50
1 | CCOP(=S)(OCC)SCCS(=O)(=O)CC | inactive | 
2 | CCNc1nc(NC(C)(C)C)nc(SC)n1 | inactive | 
3 | COc1cc(OC)nc(NC(=O)NS(=O)(=O)c2ncccc2C(=O)N(C)C)n1 | inactive | 
4 | ClC(Cl)=C(Cl)C(Cl)=C(Cl)Cl |  | 34.8 µM (active)
5 | COP(=S)(OC)Oc1ccc(Sc2ccc(OP(=S)(OC)OC)cc2)cc1 |  | 30.2 µM (active)
6 | Oc1cccc2cccnc12 |  | 1.96 µM (active)
7 | O=C(OC1CCCCC1)c1ccccc1C(=O)OC1CCCCC1 |  | 20.9 µM (active)
8 | CCSC(C)CC1CC(=O)C(C(CC)=NOC/C=C/Cl)=C(O)C1 (stereo not given) | inactive | 
9 | COP(=S)(OC)Oc1c(Cl)cc(C)cc1Cl |  | 26.9 µM (active)
10 | Cc1ccccc1N | inactive | 
11 | O=C(O)CCC(F)(C(F)(F)F)C(F)(F)F | inactive | 
12 | CC(=O)OC(c1ccccc1)C(Cl)(Cl)Cl (stereo not given) | inactive | 
13 | Nc1ncc([N+](=O)[O-])s1 | inactive | 
14 | C[C@@H]1C[C@@H]([C@H](O)CC2CC(=O)NC(=O)C2)C(=O)[C@@H](C)C1 |  | 17.7 µM (active)
15 | COC[C@H](C)N(C(=O)CCl)c1c(C)csc1C | inactive | 
16 | O=C(O)C(F)(F)C(F)(F)C(F)(F)C(F)(F)C(F)(F)C(F)(F)F | inactive | 
17 | Oc1ccc(-c2ccccc2)cc1 | inactive | 
18 | NC(=O)O | inactive | 
19 | C(=NC1CCCCC1)=NC1CCCCC1 |  | 7.64 µM (active)
20 | ClC1(Cl)C2(Cl)C3(Cl)C4(Cl)C(Cl)(Cl)C5(Cl)C3(Cl)C1(Cl)C5(Cl)C24Cl (stereo not given) | inactive | 

Row | SMILES | outcome | AC50
21 | O=C(O)C(F)(F)C(F)(F)C(F)(F)C(F)(F)C(F)(F)C(F)(F)C(F)(F)C(F)(F)C(F)(F)C(F)(F)F | inactive | 33.2 µM (active)
22 | CC(C)c1ccc(CO)cc1 | inactive | 
23 | COP(=S)(OC)Oc1ccc(S(=O)(=O)N(C)C)cc1 | inactive | 
24 | CC(C)CCCCCCOC(=O)c1ccccc1C(=O)OCCCCCCC(C)C | inactive | 
25 | CC(C)(C)CC(C)(C)c1ccc(O)cc1 |  | 7.98 µM (active)
26 | Nc1ccc(-c2ccc(N)c(Cl)c2)cc1Cl |  | 9.55 µM (active)
27 | CC(C)(C)c1cc(O)ccc1O |  | 23.2 µM (active)
28 | CCOP(=S)(OCC)Oc1nc(Cl)c(Cl)cc1Cl |  | 15.8 µM (active)
29 | C=C(C)C(=O)[O][Sn]([CH2]CCC)([CH2]CCC)[CH2]CCC |  | 0.148 µM (active)
30 | CC(=O)[O][Hg][c]1ccccc1 |  | 2.37 µM (active)
31 | ClC1=C(Cl)[C@]2(Cl)[C@H]3[C@H]([C@H]4C=C[C@H]3C4)[C@@]1(Cl)C2(Cl)Cl |  | 7.9 µM (active)
32 | CC(C)(OO)c1ccccc1 | inactive | 
33 | O=C(O)C(Cl)(Cl)Cl | inactive | 
34 | Nc1cccc2ccccc12 | inactive | 
35 | CC1(C)Cc2cccc(O)c2O1 | inactive | 
36 | CN(C)N=O | inactive | 
37 | CCC(C)(C)c1ccc(O)c(C(C)(C)CC)c1 |  | 10.4 µM (active)
38 | OCc1ccco1 | inactive | 
39 | O=Cc1cccc(Oc2ccccc2)c1 | inactive | 
